Data as given in ChEMBL document CHEMBL4513216, “Probing the Open Global Health Chemical Diversity Library for Multistage-Active Starting Points for Next-Generation Antimalarials” (ACS Infect Dis, 2020).
In all, about 65,000 compounds went through this assay and about 2,100 (3.2%) showed an effect of 50% or more. The median lay at about -52%. Many of the other results were omitted from the sample, so strong results are more common in it than they were.

Tested on: Plasmodium falciparum
Assay: Screen against P. falciparum Asexual Blood Stage (ABS), at 5uM
Format: functional, Dd2
Conditions: tested at 5 uM

Row | Structure (SMILES) | INHIBITION [%]
1 | CCc1nc(C2CCCN2CCCc2nc3ccccc3o2)no1 (stereo not given) | -157
2 | Cc1cc2c(cc1Cl)C=CC1(CCN(C(=O)N3CCOCC3)CC1)O2 | -24
3 | CCn1nnc2c1C(COCCN(C)C)CN(Cc1ccco1)C2 (stereo not given) | -67.6
4 | Fc1ccc(CN2CCC3(CC2)CCN(c2ncccn2)CC3)cc1 | 55
5 | Cc1ncc(CN2CC[C@@](C)(O)[C@H](Oc3cccc(F)c3)C2)cn1 | -18.7
6 | O=C1NCC2CN(Cc3ccccc3OCc3ccccn3)CCN12 (stereo not given) | -16.2
7 | Cc1cc(=O)[nH]c(=O)n1Cc1ncc(-c2ccccc2C(=O)O)s1 | -46.1
8 | CC(CNC(=O)c1ccc(Cl)cc1F)N1CCCC1 (stereo not given) | -2.96
9 | CN(C)C[C@@H]1CCC[C@@H]2CN(c3cccnc3)C[C@@H]21 | 56.4
10 | Cc1ccc(C(=O)NC2CCN(C(=O)Nc3ccncc3)CC2)o1 | -195
11 | COc1ccc(CN2C[C@@H](CN(C)C)[C@@H](CO)C2)cc1CN1CCCC1 | -71
12 | Cc1ccc(-n2cccn2)cc1S(=O)(=O)N1C[C@H]2CC[C@@H](C1)N(C)C2 | 63.6
13 | Cc1cccc(CN2C[C@@H]3OCCN(c4ccnc(N(C)C)n4)[C@@H]3C2)c1 | 52.5
14 | CN(Cc1cccnc1)[C@@H]1CN(c2ccccn2)[C@@H]2CCCO[C@H]12 | -39.4
15 | COc1cc(C2c3c(n[nH]c3C)N=C3COC(=O)C32)cc2c1OCO2 (stereo not given) | -31.7
16 | CCc1nc(NCCc2c(C)nn(CC)c2C)c2cnn(C)c2n1 | -95.2
17 | CCOc1ccccc1CNC(=O)N1CCC(n2cncn2)CC1 | -19.1
18 | COCCNCc1cc2c(C)cc(C)cc2n2c(=O)n(C)nc12 | -43
19 | Cc1nc(NCCCn2cccn2)c2c(n1)c(C)nn2C | -54.6
20 | Cc1nnc(Nc2cccc(C3CCN(Cc4ncc[nH]4)CC3)n2)s1 | 31.6
21 | CC(=O)NCCC(=O)NCC1(c2c(F)cccc2F)CCCC1 | -77.3
22 | CCC(=O)N1CCCN(Cn2nc(C)c(Br)c2C)CC1 | -101

Row | Structure (SMILES) | INHIBITION [%]
23 | CN(C)c1cc2c(nn1)CCN(C(=O)C1Cc3ccccc3O1)C2 (stereo not given) | -78.5
24 | CCOc1ncccc1CNCc1c(C(C)C)nn(C)c1N(C)C | -7.19
25 | COc1cc(CNCCc2cnn(C)c2)cc2c1OCCO2 | -7.17
26 | CC(C)Nc1nc2c(cc1C(=O)NCC1CC1)CCN(CC1CC1)CC2 | -7.32
27 | OC1(CN2CCN(c3cccc(C(F)(F)F)c3)CC2)CNCCOC1 (stereo not given) | 57
28 | CCC(=O)N(CCC(=O)O)Cc1ccc(F)c(F)c1 | -62.6
29 | Oc1coc2cc(OC[C@@H]3CCCN4CCCC[C@H]34)ccc12 | -8.29
30 | NC(=O)CN1CCC(OCc2ccc(Cl)c(Cl)c2)CC1 | 32.6
31 | CN1CCc2nc(C3CCCN(C(=O)CC(C)(C)C)C3)ncc2C1 (stereo not given) | -102
32 | Cc1ccc(F)c(N2CCCC(Nc3nccn4cnnc34)C2=O)c1 (stereo not given) | -141
33 | COc1ccc(NC(=O)c2nc3ccccc3n(C)c2=O)cc1OC | -33.5
34 | COc1ccc(C[C@H]2CN(c3nnc(C)s3)CC[C@@H]2OC)cc1 | -16
35 | CC(C)[C@@H]1CN(CCOc2ccc(Cl)cc2)C[C@H]1NS(C)(=O)=O | 45.9
36 | O=C(COc1coc(CN2CCOCC2)cc1=O)Nc1ccc(Cl)cc1 | -117
37 | O=C(c1ccco1)N1CCCC(c2cc(C(F)(F)F)n3ncnc3n2)C1 (stereo not given) | 4.5
38 | O=C1CCC2(CCC(NCc3cccnc3)CC2)N1Cc1ccccc1 (stereo not given) | -16.6
39 | CS(=O)(=O)N1CCN(C(=O)CCn2cccn2)CC1 | -7.11
40 | COc1ccccc1CN1C[C@@H]2COC[C@]2(COCc2ccncc2)C1 | 55.3
41 | CNCC(=O)N1CCCC1c1cncc(Oc2ccc(F)cc2)n1 (stereo not given) | 69.8
42 | COc1ccc(Oc2ncccc2F)cc1CN1CCCC1 | 15.9
43 | Cc1cnc(N2CCn3c(CN4CCOCC4)nnc3C2)nc1 | -56.3
44 | CC(C)CNc1cc(-c2c[nH]nc2C2CCN(C(=O)C3CC3)C2)ccn1 (stereo not given) | 84.6

Row | Structure (SMILES) | INHIBITION [%]
45 | O=C(NC1CCCN(CCCc2ccccc2)C1)C1=CCCCC1 (stereo not given) | 2.46
46 | Cc1cc(F)ccc1-c1ccccc1CC1CNCCNC1=O (stereo not given) | 49.3
47 | Cc1csc(N2CCCN(C(=O)C3(C#N)CCCC3)CC2)n1 | 63
48 | Cc1cccc(-c2c[nH]c(C3CCCN3)n2)c1 (stereo not given) | -5.91
49 | CC(NC(=O)NC1CCN(Cc2ccncc2)CC1)c1ccc(F)cc1 (stereo not given) | -35.2
50 | O=C(NC1CCNC1)C1(N2CCCCC2)Cc2ccccc2C1 (stereo not given) | 33.8
51 | CC(C)(C(=O)NCC1CCN(Cc2ccccn2)C1)c1ccccc1 (stereo not given) | 40.4
52 | O=C(NCCc1ccc(F)cc1)C1CN(C(=O)Cn2cncn2)C1 | -29.6
53 | CC(=O)N1CCC(Oc2ccc(Cl)cc2C(=O)N2CCCO2)CC1 | -31
54 | Cc1cc(N2CCN(C(=O)c3cc(Cl)c[nH]3)CC2)nc(N)n1 | 69.8
55 | O=C(c1ccc(F)cc1)N1CCN2C[C@H](OCc3cccnc3)C[C@H]2C1 | 1.13
56 | COc1ccc(-c2noc(CN3CCc4cncnc4C3)n2)cc1 | 6.71
57 | Cc1ccc(S(=O)(=O)N2CCN(C)c3ccncc32)cc1F | 61.6
58 | Cn1cnc2c1C(COCC1CC1)CN(Cc1ccc3c(c1)OCO3)C2 (stereo not given) | 41.1
59 | NC(=O)c1ccn(COc2ccccc2Cl)n1 | -63.1
60 | CN(Cc1ccc(N(C)C)cc1)C(=O)c1cc2c([nH]c1=O)CCCC2=O | 50.8
61 | COc1cccc(CN2CCC3(CC2)CCN(c2ncccn2)C3)c1 | 0.0663
62 | O=C(c1cccnc1SC/C=C/c1ccccc1)N1CC[C@H](O)C1 | -66.8
63 | CCc1cnc(CN(C)C(=O)Nc2cnn(CC3CCCO3)c2)s1 (stereo not given) | -48.8
64 | COc1ccc(C(=O)NCC(c2cccn2C)N2CCCC2)cc1OC (stereo not given) | 28
65 | c1ccc(NCc2cnc3n2CCN(C2CCOC2)CC3)nc1 (stereo not given) | -124
